Compounds with a hit are over-represented: about 0.82% of the library has one in this group of screens.
Yp Topo-I inh – Y. pestis Topo-I inhibition via cleavage products | activity, % at 10 µM | Y. pestis Topo-I cleavage product accumulation, plate reader | hit rate 0.064% among 360,000; in the data active = activity above about 50%, passing the limit was not always enough
FadD28 FP inh – blocks FadD28 binding to the bisubstrate probe; AID 588549; fluorescence polarization; inhibition, % at 12.5 µM; hit rate 0.22% among 360,000; in the data active = inhibition above about 8.5%, passing the limit was not always enough
RecA intein inh – inhibitors of M. tuberculosis RecA intein splicing; hit rate 0.75% among 290,000; cell-free RecA intein splicing, fluorescence; P9WHJ3; inhibition, % (no concentration beside the values); in the data active = inhibition above about 30%;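 also: 0% = vehicle wells and 100% = reference inhibitor control wells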
Target sequence (P9WHJ3 whole entry, looked up): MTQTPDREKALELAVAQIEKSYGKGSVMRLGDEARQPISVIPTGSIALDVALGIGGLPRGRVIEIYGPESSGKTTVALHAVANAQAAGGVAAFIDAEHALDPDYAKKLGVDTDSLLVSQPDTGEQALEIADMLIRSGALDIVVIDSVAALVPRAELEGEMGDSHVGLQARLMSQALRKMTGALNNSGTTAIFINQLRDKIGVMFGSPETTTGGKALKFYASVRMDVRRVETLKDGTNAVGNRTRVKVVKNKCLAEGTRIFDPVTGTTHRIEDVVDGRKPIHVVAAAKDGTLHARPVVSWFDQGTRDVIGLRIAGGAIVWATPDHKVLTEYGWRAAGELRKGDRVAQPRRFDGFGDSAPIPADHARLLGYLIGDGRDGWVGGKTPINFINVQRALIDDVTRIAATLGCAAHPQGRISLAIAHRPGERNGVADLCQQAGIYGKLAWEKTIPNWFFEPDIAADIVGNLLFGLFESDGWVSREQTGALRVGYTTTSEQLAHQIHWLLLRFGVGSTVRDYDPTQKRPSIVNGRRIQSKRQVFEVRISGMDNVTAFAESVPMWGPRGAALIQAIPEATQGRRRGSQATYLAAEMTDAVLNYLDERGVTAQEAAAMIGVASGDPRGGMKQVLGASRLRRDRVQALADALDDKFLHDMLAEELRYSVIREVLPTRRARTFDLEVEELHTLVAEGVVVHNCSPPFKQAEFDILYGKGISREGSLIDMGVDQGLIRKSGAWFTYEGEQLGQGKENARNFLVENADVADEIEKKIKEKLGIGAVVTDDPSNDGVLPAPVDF
Rv3671c inh – Rv3671c (M. tuberculosis) protease inhibition; inhibition, % at 5.96 µM; hit rate 0.048% among 320,000; AID 2606; in the data active = inhibition above about 38%;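 also: extracellular domain of Rv3671c used as enzyme; 0% = enzyme with DMSO and 100% = no enzyme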
BioA inh – blocks M. tuberculosis BioA enzyme activity | inhibition, % at 9.99 µM | AID 602481 | hit rate 0.096% among 360,000 | purified M. tuberculosis BioA enzyme, plate reader; in the data active = inhibition above about 40%
UGM FP inh – blocks M. tuberculosis UGM enzyme; purified UGM, fluorescence polarization probe displacement; P9WIQ1; AID 504406; inhibition, % at 10 µM; hit rate 0.06% among 320,000; in the data active = inhibition above about 10%, passing the limit was not always enough
Active calls of the source: *; ? = inconclusive; / = not tested or not shown.

SMILES	Yp Topo-I inh	FadD28 FP inh	RecA intein inh	Rv3671c inh	BioA inh	UGM FP inh
COc1cc(/C=N/NC(N)=S)ccc1OCc1ccc(C)cc1	11	16*	3	-6	/	-1
C/C=C1\NC(=O)[C@H](CC(N)=O)N(C)C(=O)C([C@@H](C)O)NC(=O)C(CCCc2ccc(OC)cc2)NC(=O)[C@H](C(C)C)NC(=O)/C(=C\C)NC(=O)[C@H](O)[C@@H](C[C@@H](O)CCCCCCC)NC(=O)[C@H](C)NC(=O)CN(C)C(=O)[C@H](CCC(N)=O)NC1=O (some centres undefined)	31	11*	/	/	5	/
C[C@@H]1CN([C@H](C)CO)S(=O)(=O)c2ccc(C#CC3CC3)cc2O[C@H]1CN(C)C(=O)c1cnccn1	/	/	/	/	-1	/
COc1ccccc1CN(C)C[C@@H]1OCc2cn(nn2)CCCC(=O)N([C@H](C)CO)C[C@@H]1C	/	/	/	/	-1	/
COCC(=O)Nc1ccc2c(c1)[C@@H]1C[C@H](CC(=O)NCc3ccccn3)O[C@@H](CO)[C@@H]1O2	/	/	/	/	0	/
CCc1ccc(NC(=S)N(Cc2ccc(Cl)cc2)Cc2ccc(C(=O)O)cc2)cc1	11	17*	7	-5	/	-1
COc1ccc(-n2c3nc4ccccc4nc3c3c(=N)oc(C)nc32)cc1	1	-2	72*	-14	-1	5
Nc1ccc(S(=O)(=O)Nc2nccs2)cc1N=Nc1ccccc1[N+](=O)[O-]	-16	12*	/	/	/	/
CCN1C(=O)NC(=O)/C(=C\c2cn(CC(=O)N3CCCCC3)c3ccccc23)C1=O	-6	3	-4	-18	-6	41*
C[C@H](CO)N1C[C@H](C)[C@H](CN(C)C(=O)Nc2ccc(C(F)(F)F)cc2)Oc2ccc(NC(=O)CCCCCC(=O)Nc3ccccc3N)cc2CC1=O	/	/	/	/	-2	/
CC1=NN(c2ccccc2)C(=O)/C1=C/c1c(O)[nH]c(=S)[nH]c1=O	-2	0	20	-5	/	0
CCCc1nc(SCC(=O)N2CCc3ccccc3C2)c2ccccc2n1	12	-1	32*	-15	1	-1
CC(=O)Nc1ncc2c(n1)CC(c1ccco1)CC2=O (centres undefined)	4	-5	4	-6	0	-1
Cc1nc(S/C(=C\c2ccc(-c3ccc(C(=O)O)c(Cl)c3)o2)C(=O)O)n[nH]1	-18	20*	-6	/	0	/
COc1ccc(S(=O)(=O)Nc2ccc3c(c2)CC(=O)N([C@@H](C)CO)C[C@H](C)[C@@H](CN(C)S(=O)(=O)c2ccccc2)O3)cc1	/	/	/	/	0	/
Cc1noc(C)c1NC(=O)Nc1ccc2c(c1)CC(=O)N([C@@H](C)CO)C[C@@H](C)[C@H](CN(C)C(=O)Nc1ccc(F)cc1)O2	/	/	/	/	4	/
O=C(CCl)Nc1ccccc1C(=O)Nc1ccc2c(c1)OCO2	2	-1	38*	-5	/	-1
CC(=O)c1c(C)[nH]c(C(=O)Nc2ccc(C)c(C)c2)c1C	-4	0	2	3	-2	-3
O=C(CCl)NCc1c(Cl)cccc1-n1cccc1	6	-2	46*	-11	-1	-2
Oc1c(Cl)cc(Cl)cc1Sc1cc(Cl)cc(Cl)c1O	/	/	73*	1	/	0
N#C/C(=C\c1ccncc1)c1nc2ccccc2o1	-7	0	28	2	-2	0
O=C(Nc1cc([N+](=O)[O-])ccc1O)c1ccc2c(c1)C(=O)N(Cc1ccco1)C2=O	-7	12*	4	13	1	-1
Cc1cccc(N(C(=O)CNC(=O)c2ccco2)C(C(=O)NC2CCCCC2)c2cccnc2)c1 (centres undefined)	1	1	-2	-11	-1	0
CCCCCCN1C[C@@H](n2cc(-c3ccc(F)cc3)nn2)[C@H](O)C[C@@H]1c1ccc(OC)cc1	65*	-1	/	/	-2	/
CCOC(=O)c1c(C)[nH]c2cc(Br)c(OC)cc12	4	-4	-4	-5	-1	2
SMILES	Yp Topo-I inh	FadD28 FP inh	RecA intein inh	Rv3671c inh	BioA inh	UGM FP inh
CNC(=O)C[C@@H]1CC[C@H]2[C@@H](COc3ccc(NC(=O)Nc4c(C)noc4C)cc3C(=O)N2C)O1	/	/	/	/	1	/
CCC(=O)N1N=C(c2cccs2)CC1c1ccc(OC)cc1 (centres undefined)	-16	-2	3	/	0	0
COc1ccc(C)cc1NC(=O)Cn1c(=O)oc2ccccc21	6	?	2	-4	-1	-3
Nc1nnc(CC(=O)N/N=C/c2cc([N+](=O)[O-])cc(Br)c2O)s1	-13	37*	9	7	/	-1
O=[N+]([O-])c1ccc(Sc2nnnn2-c2ccccc2)nc1	/	/	58*	/	/	/
CNC[C@H]1Oc2ncc(C#CC3CCCC3)cc2C(=O)N([C@H](C)CO)C[C@H]1C	/	/	/	/	-1	/
COc1cccc(/C=N/n2c(-c3ccco3)nc3ccccc3c2=O)c1OC	-7	-3	2	-14	/	11*
O=C(c1ccccc1F)N1CC[C@@H]2[C@H](CO)Nc3ccc(-c4ccccc4)cc3[C@@H]21	/	/	/	/	-1	/
CCCCOc1ccc(C(=O)C(CN2CCOCC2)c2ccccc2)cc1 (centres undefined)	25	-3	32*	-5	1	-1
C/C(CC(=O)Nc1ccccn1)=N\NC(=O)c1ccc(C)cc1	5	0	47*	-7	/	-3
CCCCn1nnnc1SCC(=O)c1ccccc1F	-4	2	/	1	/	1
COc1ccc2nc(SCC(=O)NN)cc(C)c2c1	10	-2	42*	-13	0	-1
Cc1ccc(C2CC(c3cccs3)=NN2C(=O)CSC2=NCCS2)cc1 (centres undefined)	36	0	57*	-2	0	-3
COc1cc(/C=C2/C(=O)NN(c3ccc(F)cc3)C2=O)cc(Cl)c1O	1	2	5	-1	-1	0
O=C(Nc1ccc(O)cc1C(=O)O)c1ccc2c(c1)C(=O)N(Cc1ccco1)C2=O	2	3	2	-24	0	4
C(=C\CSc1nnnn1-c1ccccc1)/CSc1nnnn1-c1ccccc1	60*	-4	1	-5	2	-2
CCCSc1nnc(Sc2nnnn2-c2ccccc2)s1	20	0	47*	-5	0	3
O=C1C=C(N2CC2)c2ccccc2C1=O	-15	8.9*	/	/	-1	/
Cc1cccc(C)c1OCc1cc(C(=O)N2CCC(C3CCCCC3)C2)no1 (centres undefined)	55*	1	2	-3	-2	0
CC[n+]1c(/C=C2\C=C(C)CC(C)(C)C2)sc2ccccc21	8	-5	47*	0	-1	1
Cc1cc2ccccc2c(=O)[nH]1	3	-3	-2	11	-1	0
COc1ccc(NC(=O)Nc2ccc3c(c2)CC(=O)N([C@H](C)CO)C[C@H](C)[C@@H](CN(C)Cc2ccncc2)O3)cc1	/	/	/	/	0	/
O=C(Nc1ccc(Cl)cc1)N[C@@H]1CC[C@@H](CCn2cc(C3(O)CCCC3)nn2)O[C@H]1CO	/	/	/	/	-3	/
